# Test results taken from PubChem BioAssay (EPA / NIEHS).
# Several values for one entry are separate records, joined by “and”; a condition that tells them apart may be missing. Equal entries are not always repeated. Records with an inconclusive call do not appear. Where a structure was tested more than once in an assay, its records may differ in their call. Activity calls are given as the source filed them. The calls were made as follows: active = hit-call score of the fitted dose curve at least 0.9, where 1 is the maximum; inconclusive = response in the unintended direction; inactive = score below 0.9.
# Biological target: Estrogen receptor (Homo sapiens) (UniProt P03372)
# Assay: OT_ERa_GFPERaERE_0120: Odyssey Thera (OT) 2-hour HeLa Transcription Induction Assay for Estrogen Receptor (AID 2283382)
# Procedure, shortened: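 HeLa cells were dosed for 2 h, then GFP reporter induction was quantified by fluorescence microscopy with high-content image analysis. Gain of signal fitted against DMSO baseline.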
# Estrogen receptor (Homo sapiens), sequence (P03372 whole entry, looked up): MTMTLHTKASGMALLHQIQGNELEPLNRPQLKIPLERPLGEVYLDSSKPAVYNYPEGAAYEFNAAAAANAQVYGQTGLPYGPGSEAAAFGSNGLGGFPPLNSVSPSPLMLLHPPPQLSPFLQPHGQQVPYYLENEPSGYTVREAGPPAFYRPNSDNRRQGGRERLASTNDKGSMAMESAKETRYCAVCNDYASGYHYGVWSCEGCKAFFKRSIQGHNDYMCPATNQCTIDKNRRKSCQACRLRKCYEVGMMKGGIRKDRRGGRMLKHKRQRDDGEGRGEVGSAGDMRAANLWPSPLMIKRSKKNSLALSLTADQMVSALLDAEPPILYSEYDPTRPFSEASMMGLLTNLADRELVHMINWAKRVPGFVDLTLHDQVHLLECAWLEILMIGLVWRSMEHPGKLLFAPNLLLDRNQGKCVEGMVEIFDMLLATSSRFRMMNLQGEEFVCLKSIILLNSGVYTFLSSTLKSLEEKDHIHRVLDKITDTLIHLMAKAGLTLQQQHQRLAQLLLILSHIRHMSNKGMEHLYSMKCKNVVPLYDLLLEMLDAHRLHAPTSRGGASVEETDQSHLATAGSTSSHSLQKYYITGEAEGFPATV
Compound,outcome,AC50
FC(F)(F)C(F)(F)C(F)(F)C(F)(F)C(F)(F)C(F)(F)CCI,inactive,–
Cc1ccc(C)c(O)c1C,inactive,–
COc1ccc2c(c1)c(CC(=O)O)c(C)n2C(=O)c1ccc(Cl)cc1,inactive,–
Cc1nc(-c2ccc3c(c2)CCN(CCC2CCC(NC(=O)/C=C/c4ccc(F)cc4)CC2)CC3)no1 (centres undefined),inactive,–
Cc1oc(-c2ccccc2)nc1CCOc1cccc2c1ccn2CCC(=O)O,inactive,–
Cc1ccc(C)c(C)c1,inactive,–
CC(=O)Oc1ccccc1C(=O)O,inactive,–
CC1(C)NC(=O)NC1=O,inactive,–
CCNc1cccc(C)c1,inactive,–
CC(=O)C(C)=CC1C(C)=CCCC1(C)C (centres undefined),–,12.3 µM (active)
CCCCCCC(=O)OCC,inactive,–
NCC1(Cc2noc(=O)[nH]2)CCCCC1,inactive,–
CCCCCCOCCO,inactive,–
Cc1cccc(Nc2cc(Cl)nc(SCC(=O)O)n2)c1C,inactive,–
COC(=O)c1ccc(O)cc1,inactive,–
CCOC(=O)CCC(=O)OCC,inactive,–
CC=Cc1ccc(O)c(OC)c1,inactive,–
Clc1cc(Cl)c(Cl)cc1Cl,inactive,–
C1CCC(SSC2CCCCC2)CC1,inactive,–
Cc1ccc2ncccc2c1,inactive,–
CCCCCCCCCCCCCO,inactive,–
COCCOC[C@H](CC1(C(=O)NC2CCC(C(=O)O)CC2)CCCC1)C(=O)Oc1ccc2c(c1)CCC2 (some centres undefined),inactive,–
CNCc1cc(F)ccc1Oc1ccc(Cl)c(Cl)c1,–,70.5 µM (active)
Cc1nc(C)nc(N2C[C@@H](C)N(c3ccnc([C@@H](C)O)n3)[C@@H](C)C2)n1,inactive,–
CC(=O)OC/C=C(\C)CCC=C(C)C,inactive,–
Nc1ccccc1N,inactive,–
O=C(OCCCCCOC(=O)c1ccccc1)c1ccccc1,inactive,–
Cc1cccc(C)c1O,inactive,–

# Biological target: Retinoic acid receptor RXR-alpha (Homo sapiens) (UniProt P19793)
# Assay: OT_NURR1_NURR1RXRa_0480: Odyssey Thera (OT) 8-hour HEK293T Protein Complementation Assay for Nurr1/retinoid X receptor (RXR) (AID 2283385)
# Procedure, shortened: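 HEK293T cells expressing Nurr1 and RXRα fused to reporter fragments (protein-fragment complementation); fluorescence measured 8 h after dosing. Gain of signal fitted relative to DMSO.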
# Retinoic acid receptor RXR-alpha (Homo sapiens), sequence (P19793 whole entry, looked up): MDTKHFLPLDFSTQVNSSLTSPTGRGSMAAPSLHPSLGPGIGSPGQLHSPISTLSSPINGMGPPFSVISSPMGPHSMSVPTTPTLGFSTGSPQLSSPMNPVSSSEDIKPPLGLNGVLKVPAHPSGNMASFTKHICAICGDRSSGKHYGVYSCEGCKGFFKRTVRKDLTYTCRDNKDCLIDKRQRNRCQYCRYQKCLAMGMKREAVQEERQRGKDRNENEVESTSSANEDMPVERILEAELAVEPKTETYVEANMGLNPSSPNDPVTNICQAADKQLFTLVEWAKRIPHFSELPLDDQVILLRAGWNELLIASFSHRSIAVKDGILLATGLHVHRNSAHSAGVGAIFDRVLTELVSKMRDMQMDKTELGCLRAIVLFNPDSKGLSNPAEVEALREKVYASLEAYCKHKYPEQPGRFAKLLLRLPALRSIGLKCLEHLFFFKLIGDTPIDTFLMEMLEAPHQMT
Compound,outcome,AC50
FC(F)(F)C(F)(F)C(F)(F)C(F)(F)C(F)(F)C(F)(F)CCI,inactive,–
Cc1ccc(C)c(O)c1C,inactive,–
Cc1nc(-c2ccc3c(c2)CCN(CCC2CCC(NC(=O)/C=C/c4ccc(F)cc4)CC2)CC3)no1 (centres undefined),inactive,–
Cc1oc(-c2ccccc2)nc1CCOc1cccc2c1ccn2CCC(=O)O,inactive,–
Cc1ccc(C)c(C)c1,inactive,–
CC(=O)Oc1ccccc1C(=O)O,inactive,–
CC1(C)NC(=O)NC1=O,inactive,–
CCNc1cccc(C)c1,inactive,–
CC(=O)C(C)=CC1C(C)=CCCC1(C)C (centres undefined),inactive,–
CCCCCCC(=O)OCC,inactive,–
NCC1(Cc2noc(=O)[nH]2)CCCCC1,inactive,–
CCCCCCOCCO,inactive,–
Cc1cccc(Nc2cc(Cl)nc(SCC(=O)O)n2)c1C,inactive,–
CCOC(=O)CCC(=O)OCC,inactive,–
CC=Cc1ccc(O)c(OC)c1,inactive,–
Clc1cc(Cl)c(Cl)cc1Cl,inactive,–
C1CCC(SSC2CCCCC2)CC1,inactive,79.5 µM (active)
CCCCCCCCCCCCCO,inactive,67.5 µM (active)
COCCOC[C@H](CC1(C(=O)NC2CCC(C(=O)O)CC2)CCCC1)C(=O)Oc1ccc2c(c1)CCC2 (some centres undefined),inactive,–
Cc1nc(C)nc(N2C[C@@H](C)N(c3ccnc([C@@H](C)O)n3)[C@@H](C)C2)n1,inactive,–
CC(=O)OC/C=C(\C)CCC=C(C)C,inactive,–
CN1CCN(Cc2cc(-c3ccc4[nH]c(=O)oc4c3)co2)[C@@H](c2ccc(F)cc2)C1,–,10.1 µM (active)
Nc1ccccc1N,inactive,–
O=C(OCCCCCOC(=O)c1ccccc1)c1ccccc1,inactive,72.2 µM (active)

# Biological target: Retinoic acid receptor RXR-alpha (Homo sapiens) (UniProt P19793)
# Assay: OT_NURR1_NURR1RXRa_1440: Odyssey Thera (OT) 24-hour HEK293T Protein Complementation Assay for Nurr1/retinoid X receptor (RXR) (AID 2283386)
# Procedure, shortened: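 HEK293T protein-fragment complementation of Nurr1 and RXRα fused to reporter fragments; compounds 24 h. Fluorescence gain from reconstituted reporter fitted versus DMSO.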
row,Compound,outcome
1,FC(F)(F)C(F)(F)C(F)(F)C(F)(F)C(F)(F)C(F)(F)CCI,inactive
2,Cc1ccc(C)c(O)c1C,inactive
3,Cc1nc(-c2ccc3c(c2)CCN(CCC2CCC(NC(=O)/C=C/c4ccc(F)cc4)CC2)CC3)no1 (centres undefined),inactive
4,Cc1ccc(C)c(C)c1,inactive
5,CC(=O)Oc1ccccc1C(=O)O,inactive
6,CC1(C)NC(=O)NC1=O,inactive
7,CCNc1cccc(C)c1,inactive
8,CC(=O)C(C)=CC1C(C)=CCCC1(C)C (centres undefined),inactive
9,NCC1(Cc2noc(=O)[nH]2)CCCCC1,inactive
10,CCCCCCOCCO,inactive
11,Cc1cccc(Nc2cc(Cl)nc(SCC(=O)O)n2)c1C,inactive
12,COC(=O)c1ccc(O)cc1,inactive
13,CCOC(=O)CCC(=O)OCC,inactive
14,CC=Cc1ccc(O)c(OC)c1,inactive
15,Clc1cc(Cl)c(Cl)cc1Cl,inactive
16,C1CCC(SSC2CCCCC2)CC1,inactive
17,CCCCCCCCCCCCCO,inactive
18,COCCOC[C@H](CC1(C(=O)NC2CCC(C(=O)O)CC2)CCCC1)C(=O)Oc1ccc2c(c1)CCC2 (some centres undefined),inactive
19,CC(=O)OC/C=C(\C)CCC=C(C)C,inactive
20,Nc1ccccc1N,inactive

# Biological target: Peroxisome proliferator-activated receptor gamma (Homo sapiens) (UniProt P37231)
# Assay: OT_PPARg_PPARgSRC1_0480: Odyssey Thera (OT) 8-hour Protein-Complementation Assay for Peroxisome Proliferator-activated Receptor Gamma / SRC-1 Co-activator (AID 2283387);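 also: nuclear to cytoplasmic split Venus YFP fluorescence ratio reporting PPARg SRC-1 interaction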
# Procedure, shortened: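 Protein-fragment complementation in HEK293T: Venus YFP halves (residues 1-158, 159-239, mutated to IFP1/IFP2) fused to PPARg/SRC-1. 8 h exposure; N/C ratio at 488 nm; DMSO negative control.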
# Peroxisome proliferator-activated receptor gamma (Homo sapiens), sequence (P37231 whole entry, looked up): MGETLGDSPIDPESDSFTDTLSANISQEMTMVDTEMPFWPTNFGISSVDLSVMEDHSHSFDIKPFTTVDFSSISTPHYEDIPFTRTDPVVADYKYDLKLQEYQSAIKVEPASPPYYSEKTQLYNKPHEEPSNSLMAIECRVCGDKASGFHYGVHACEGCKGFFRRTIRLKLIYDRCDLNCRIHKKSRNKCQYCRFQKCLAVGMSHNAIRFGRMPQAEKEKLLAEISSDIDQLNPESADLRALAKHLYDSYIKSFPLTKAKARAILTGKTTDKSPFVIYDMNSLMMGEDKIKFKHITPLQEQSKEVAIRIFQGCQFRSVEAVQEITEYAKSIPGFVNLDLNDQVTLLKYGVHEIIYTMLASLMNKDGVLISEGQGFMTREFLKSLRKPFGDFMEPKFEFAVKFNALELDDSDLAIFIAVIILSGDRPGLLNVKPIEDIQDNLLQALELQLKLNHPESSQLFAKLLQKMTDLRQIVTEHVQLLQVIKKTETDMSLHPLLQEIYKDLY
Compound,outcome,AC50
FC(F)(F)C(F)(F)C(F)(F)C(F)(F)C(F)(F)C(F)(F)CCI,inactive,–
Cc1ccc(C)c(O)c1C,inactive,–
COc1ccc2c(c1)c(CC(=O)O)c(C)n2C(=O)c1ccc(Cl)cc1,inactive,–
Cc1nc(-c2ccc3c(c2)CCN(CCC2CCC(NC(=O)/C=C/c4ccc(F)cc4)CC2)CC3)no1 (centres undefined),inactive,–
Cc1oc(-c2ccccc2)nc1CCOc1cccc2c1ccn2CCC(=O)O,–,2.57 µM (active) and 4.49 µM (active)
Cc1ccc(C)c(C)c1,inactive,–
CC(=O)Oc1ccccc1C(=O)O,inactive,–
CC1(C)NC(=O)NC1=O,inactive,–
CCNc1cccc(C)c1,inactive,–
CC(=O)C(C)=CC1C(C)=CCCC1(C)C (centres undefined),inactive,–
CCCCCCC(=O)OCC,inactive,–
NCC1(Cc2noc(=O)[nH]2)CCCCC1,inactive,–
CCCCCCOCCO,inactive,–
Cc1cccc(Nc2cc(Cl)nc(SCC(=O)O)n2)c1C,inactive,–
COC(=O)c1ccc(O)cc1,inactive,–
CCOC(=O)CCC(=O)OCC,inactive,–
CC=Cc1ccc(O)c(OC)c1,inactive,–
Clc1cc(Cl)c(Cl)cc1Cl,inactive,–
C1CCC(SSC2CCCCC2)CC1,inactive,–
Cc1ccc2ncccc2c1,inactive,–
CCCCCCCCCCCCCO,inactive,–
COCCOC[C@H](CC1(C(=O)NC2CCC(C(=O)O)CC2)CCCC1)C(=O)Oc1ccc2c(c1)CCC2 (some centres undefined),inactive,–
CNCc1cc(F)ccc1Oc1ccc(Cl)c(Cl)c1,inactive,–
Cc1nc(C)nc(N2C[C@@H](C)N(c3ccnc([C@@H](C)O)n3)[C@@H](C)C2)n1,inactive,–
CC(=O)OC/C=C(\C)CCC=C(C)C,inactive,–
CN1CCN(Cc2cc(-c3ccc4[nH]c(=O)oc4c3)co2)[C@@H](c2ccc(F)cc2)C1,inactive,–
Nc1ccccc1N,inactive,–
O=C(OCCCCCOC(=O)c1ccccc1)c1ccccc1,inactive,–
Cc1cccc(C)c1O,inactive,–
